Assay outcomes deposited in PubChem BioAssay by National Center for Advancing Translational Sciences (NCATS).
TsaE inh – qHTS Assay for Inhibitors of YjeE | hit rate 0.05% among 71,000 | purified YjeE enzyme, qHTS inhibition assay | Potency, µM
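Purified YjeE (10 uM) with BODIPY Texas Red-labeled ADP probe (2 uM); compounds pin-transferred, 15 min at room temperature. Binding inhibition read as decreased fluorescence polarization; ADP titration as control.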
Tau fil binding – qHTS Assay for Tau Filament Binding; recombinant tau filaments, thioflavin S fluorescence, 15 h; filaments grown with octadecylsulfate alongside compound; Potency, µM (titrated, usually from 57.1 µM), for the others: top-dose activity change, negative = inhibition; hit rate 2% among 71,000; AID 596, 2007;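 also: potency is read from the fitted curve at half-maximal effect; % is scaled to controls: 0 for no effect and ±100 for the full control effect; actives lower thioflavin S fluorescence by blocking filaments or displacing dye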
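His-tagged recombinant human tau (exons 2, 3, 10; 1 uM final) fibrillized with 30 uM sodium octadecylsulfate, 15 h at 37 C, in pH 7.4 HEPES buffer with 10 uM thioflavine S and 5 mM DTT. Reduced ThS fluorescence (450/510 nm) marks activity.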
DNA Pol III inh – qHTS Assay for Inhibitors of DNA Polymerase III Holoenzyme System. reconstituted DNA polymerase III holoenzyme replication, biochemical. Potency, µM (titrated, usually from 57.1 µM), for the others: at the highest dose activity change, negative = inhibition. hit rate 0.25% among 71,000; also: potency is read from the fitted curve at half-maximal effect; % is scaled to controls: 0 for no effect and ±100 for the full control effect
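Reconstituted *E. coli* holoenzyme (0.35 nM Pol III, 1 nM beta, 154 nM SSB, 2 nM primase) was preincubated with compound for 15 min at RT. Synthesis on 1.4 nM ssM13Gori ran 35 min, then was stopped with PicoGreen/EDTA and read as dsDNA fluorescence.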
BRCT inh green – qHTS Assay for Inhibitors of BRCT-Phosphoprotein Interaction (Green Fluorophore); Potency, µM (doses to about 76.9 µM), without a hit: at the top dose activity change, negative = inhibition, most hits filed as inhibitors; Breast cancer type 1 susceptibility protein (Homo sapiens), P38398; BRCA1 BRCT-phosphopeptide binding, green fluorescence polarization; hit rate 0.05% among 75,000; AID 875, 2007;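 also: potency is read from the fitted curve at half-maximal effect; plate controls were peptide without protein for full effect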
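Compounds were incubated for 12 min at room temperature with a complex of 100 nM fluorescein-tagged pBACH1 decapeptide and 250 nM His-tagged BRCT protein. Buffer was phosphate pH 7.3 with EDTA, DTT and Tween 20. Disruption of binding lowers the polarization signal.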
Hsp90 Hop PPI – qHTS Assay for Disrupters of an Hsp90 Co-Chaperone Interaction | Hsp90 C-terminal peptide / TPR2A (Hop) interaction, human | AlphaScreen TPR2A-His6 binding biotin-Hsp90 C-terminal peptide | Potency, µM (titrated, usually from 57 µM), without a hit: at the highest dose activity change, negative = inhibition | hit rate 0.44% among 71,000 | AID 595, 2007; active = well fitted curve in either direction with a large enough effect; inconclusive = small, poorly fitted or top-dose-only effect, or another doubt; also: potency is read from the fitted curve at half-maximal effect; % is scaled to controls: 0 for no effect and ±100 for the full control effect
BRCT inh red – qHTS Assay for Inhibitors of BRCT-Phosphoprotein Interaction (Red Fluorophore); hit rate 0.03% among 75,000; Potency, µM (titrated, usually from 76.9 µM), for the others: at the top dose activity change, negative = inhibition, most hits filed as inhibitors; BRCT-phosphopeptide binding, red fluorescence polarization; also: % is scaled to controls: 0 for no effect and ±100 for the full control effect
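Fluorescence polarization: 100 nM His-tagged BRCA1 BRCT with 100 nM TAMRA-labelled phospho-BACH1 decapeptide, phosphate buffer pH 7.3 with 150 mM NaCl, DTT, 0.01% Tween 20; 12 min RT. Binding inhibition seen as FP decrease.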
* marks the source's active call; other numbers are inactive results; i = inactive; ? = inconclusive; . = no result shown; ! = a repeat was not active; [ ] = another dose, or the depositor's remark. A selection: hits, their analogues and other compounds. The true share with any hit is near 2.4%. Unless noted, calls follow the shape of the dose curve; as a rule, active = well fitted curve in the direction sought with a large enough effect; inconclusive = small, poorly fitted or top-dose-only effect, or another doubt; inactive = no such curve, though single readings can be large; an effect the other way counts as inactive or inconclusive.

SMILES	TsaE inh	Tau fil binding	DNA Pol III inh	BRCT inh green	Hsp90 Hop PPI	BRCT inh red
COc1cccc(Cn2c(=O)c(-c3ccccc3)nc3cncnc32)c1	i	20µM*	-21%	0%	-3%	-3%
CN(C)c1nc(N2CCCCC2)nc(N2CCCCC2)n1	i	-3%	4%	0%	1%[2.3 µM]	0%
C=CCSc1nnc2c(n1)OC(c1cccnc1)Nc1ccccc1-2 (stereo unspecified)	i	-5%	3%	-3%	-2%	2%
COC(=O)c1ccc(C(NC(=O)OCc2ccccc2)/C(=C/[C@@H](C)C(=O)N(C)Cc2cccnc2)c2cccnc2)cc1 (stereo partly specified)	i	17%	5%	1%	-3%	-2%
CN(C)C(=O)c1ccc(-c2nc(Nc3ccncc3)c3ccccc3n2)cc1	i	-1%	-7%	12%	-4%	-5%
CCOC(=O)C1=C(C)NC2=C(C(=O)c3ccccc32)C1c1cccnc1 (stereo unspecified)	i	3.2µM*	6%	-2%	-9%	0%
NC(CCC(=O)N[C@@H](CS)C(=O)NCC(=O)O)C(=O)O (stereo partly specified)	.	.	.	-2%[3.08 µM]	.	1%
CC(=O)O[C@@H]1CC[C@]2(C)C(=C[C@@H]([C@@H]3C=C4C[C@@H](OC(C)=O)CC[C@]4(C)C4=C3[C@H]3C[C@@H]5O[C@@]6(CC[C@H](C)CO6)[C@@H](C)[C@@H]5[C@@]3(C)CC4)C3=C2CC[C@@]2(C)[C@H]4[C@@H](C)[C@]5(CC[C@H](C)CO5)O[C@@H]4C[C@H]32)C1	i	6%[11.4 µM]	-2%[11.4 µM]	1%[15.4 µM]	-6%[11 µM]	-4%[15.4 µM]
CN1CCN(c2ncc3nc(-c4cccc(C#N)c4)c(=O)n(CCc4ccccc4)c3n2)CC1	i	?	-13%	0%	-2%	-1%
CN(C)c1cccc(O)c1	i	32µM*	-9%	2%	-3%	1%
CNc1nc(-c2ccc3c(c2)OCO3)nc2ccccc12	i	59%	-2%	3%	5%	1%
COc1ccc2[nH]cc(CCNc3nc(-c4ccccc4OC)nc4ccccc34)c2c1	i	2.5µM*	-4%	0%	-20%	-2%
COC(=O)[C@@H]1O[C@@H](SCCN)[C@@H](O)[C@H](O)[C@H]1O	i	11%[11.4 µM]	-10%[11.4 µM]	-3%[15.4 µM]	-5%[11 µM]	-1%[15.4 µM]
CC(C)N=c1cc2n(-c3ccc(Cl)cc3)c3ccccc3nc-2cc1Nc1ccc(Cl)cc1	i	0.13µM*	-7%[25.6 µM]	0%[34.4 µM]	-7%[26 µM]	-1%[34.4 µM]
Nc1ccc(-c2ccc3ccccc3n2)cc1	.	.	.	-2%	.	1%
O=c1oc2c3c4c(cc2s1)CCCN4CCC3	i	25µM*	-6%	-3%	-28%	-1%
Cc1cc(C)c2nc3s/c(=C/c4ccc5c(c4)n(C)c(=O)n5C)c(=O)n3c2c1	i	25µM*	-1%	-3%	-2%	0%
COc1cccc(-c2cncnc2NCc2ccccc2OC)c1	i	7%	-7%	-1%	-1%	1%
Cc1nc2cnc(Oc3cccc(Cl)c3)nc2n(CCC#N)c1=O	i	-3%	-7%	0%	-6%	-1%
CCOC(=O)c1nnc2cc(-c3ccccc3)nn2c1C	i	16µM*	-1%	-1%	2%	3%
Clc1ccc(OCc2nc(-c3ccccn3)n[nH]2)cc1	i	13%	4%	-2%	16µM*	0%
COc1c(N2C[C@@H]3CCCN[C@H]3C2)c(F)cc2c(=O)c(C(=O)O)cn(C3CC3)c12	.	.	.	3%[3.08 µM]	.	-1%
Oc1cc(O)c2c(c1)O[C@H](c1ccc(O)c(O)c1)[C@@H](O)[C@@H]2c1c(O)cc(O)c2c1O[C@@H](c1ccc(O)c(O)c1)[C@H](O)C2	i	2%[11.4 µM]	0.63µM*	0%[15.4 µM]	-21%[11 µM]	2%[15.4 µM]
COc1ccc(-c2coc3cc(O[C@@H]4O[C@@H](CO)[C@@H](O)[C@@H](O)[C@H]4O)cc(O)c3c2=O)cc1	i	?	-6%	.	1%	.
O=C1c2ccccc2-c2n[nH]c3cccc1c23	i	222%	-14%	-2%	-10%	-4%
SMILES	TsaE inh	Tau fil binding	DNA Pol III inh	BRCT inh green	Hsp90 Hop PPI	BRCT inh red
CN(C)c1ncnc2ccc(-c3ccoc3)cc12	i	5%	-10%	-2%	-2%	1%
Cc1nc(N)sc1-c1csc(Nc2ccc(Cl)cn2)n1	i	16µM*	1%	1%	-27%	-1%
COc1ccc(Cl)c(N2CCN(CCCNC(=O)Nc3ccc(C)cc3)CC2)c1	i	16µM*	-8%	0%	-13%	-1%
CCCn1c(C)nc2c(N(CCOC)CCOC)nc(C)nc21	i	-9%	-1%	-1%	-2%	0%
CN(C)c1ncc2nc(CCc3ccccc3)c(=O)n(-c3ccccc3)c2n1	i	298%	-4%	35%	20µM*	3%
COc1cccc(Cn2c(=O)c(-c3cccs3)nc3cncnc32)c1	i	?	3%	2%	-4%	0%
COc1ccccc1-c1ccc2ncnc(N3CCNCC3)c2c1	i	1%	-11%	-1%	0%	-3%
CN1/C(=C\P(=O)(N(C)C)N(C)C)C(C)(C)c2ccccc21	?	10µM*	0%	27%	-5%	16%
Cc1ccc(NC(=O)NCCCN2CCOCC2)cc1	i	-9%	-8%	-7%	-1%	-1%
CC(C)(C)NC[C@@H](O)COc1ccccc1C1CCCC1	i	13µM*	-3%[25.6 µM]	0%[34.4 µM]	-3%[26 µM]	0%[34.4 µM]
COc1ccc(CCNc2nc(-c3sc(N)nc3C)cs2)cc1OC	i	16µM*	-3%	-1%	-29%	-1%
COc1ccccc1N1CCN(C(=O)N2CCOCC2)CC1	i	-3%[11.4 µM]	-5%[11.4 µM]	-1%	-8%[11 µM]	0%
CCOC(=O)c1[nH]c2ccc(C)cc2c1NC(=O)CN1CCCCC1	i	-2%	-2%	-2%	-4%	-1%
Cc1ccc2nc3c(cc(C(=O)NCc4ccccc4)c(=N)n3CCCn3ccnc3)c(=O)n2c1	i	0.5µM*	-13%	26%	?	0%
O=C(Nc1ccc2c(c1)OCO2)C1Cc2ccccc2CN1S(=O)(=O)c1cccs1 (stereo unspecified)	i	25µM*	-8%	2%	-7%	-4%
N#Cc1c(-c2ccco2)c2c([nH]c1=S)CCCC2	i	32µM*	-26%	8%	-7%	-2%
Cc1cc(N)c2cc(OCCOc3ccc4nc(C)cc(N)c4c3)ccc2n1	.	.	.	-2%[15.4 µM]	.	1%[15.4 µM]
COc1ccc(-c2c(=O)n(OCc3ccccn3)c3ccccc3[n+]2[O-])cc1OC	i	2.5µM*	-10%	-2%	-30%	3%
c1ccc(CSc2nnc3c(n2)OC(c2ccco2)Nc2ccccc2-3)cc1 (stereo unspecified)	i	4µM*	-2%[11.4 µM]	-1%	-12%[11 µM]	-2%
